# NADH enzymes: inhibition of NAD/NADH coupling enzymes, library profiling. coupled PK/LDH NADH assays, four targets. IC50, µM (titrated, usually from 10 µM), for inactives: at the top dose inhibition. actives 0.02% (n = 65,000);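 active = single-dose screening hits from any of four coupled enzyme assays that gave an IC50 when retested across doses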;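 note: the DPM-DC format reads NADH fluorescence rather than 340 nm absorbance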
# DPM-DC inhibit: blocks S. pneumoniae diphosphomevalonate decarboxylase; actives 0.49% (n = 65,000); calls only at 10 µM; purified DPM-DC, PK/LDH coupled NADH fluorescence;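 active = the 320 compounds with the highest percent inhibition in the single-dose primary screen, excluding strongly autofluorescent ones, cut at about 32% in these data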;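 note: kinetic rate of NADH fluorescence loss reporting ADP formed by the decarboxylase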
# PMK inhibit: inhibitors of Streptococcus pneumoniae phosphomevalonate kinase; purified PMK, PK/LDH-coupled NADH absorbance 340 nm; inhibition, % at 10 µM; actives 0.49% (n = 65,000); AID 539;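 active = top-ranked compounds by inhibition in the single 10 µM screen, taking a fixed number of the strongest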;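 note: 0% = full reaction with DMSO carrier and 100% = background rate without enzyme reaction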
# Autofluor 339: intrinsic fluorescence of library compounds, ex339/em460 – biochemical, MLSMR library, data from DPM-DC assay, artefact control, profiling panel | actives 5.5% (n = 65,000) | fluorescence fold increase at 10 µM | compound autofluorescence, ex339/em460 nm, NADH buffer; active compounds read high; 1 = no-compound wells, NADH background | AID 709;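 active = at 10 µM, mean starting fluorescence two-fold or more over control wells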;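 note: signal is the first read of a kinetic run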
# Spn MK inh: blocks S. pneumoniae mevalonate kinase; purified MK, PK/LDH-coupled NADH absorbance 340 nm; inhibition, % at 10 µM; actives 0.48% (n = 65,000);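 active = ranked among the strongest by inhibition in the single 10 µM screen, a fixed top-ranked set picked for dose follow-up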
# * hit, by the source's call; i = inactive; · = no result shown; + = active, no number. Rows were chosen to be rich in hits. Some 6.6% of all compounds tested hit in one or more screens of this group.
SMILES,NADH enzymes,DPM-DC inhibit,PMK inhibit,Autofluor 339,Spn MK inh
CC(C)Cc1nc2oc3c(NCC4CCCO4)ncnc3c2c2c1CCC2 (stereo unspecified),15%,i,11,2.6*,8
Cc1ccc(N(C(=O)Cn2nnc3ccccc32)C(C(=O)NC2CCCCC2)c2cn(C)nc2C)cc1 (stereo unspecified),6%,i,11,1.1,6
CCC(C)C(=O)Nc1nnc(-c2cccs2)s1 (stereo unspecified),10%,i,15,2.6*,0
N#CCCCCN1c2cccc3cccc(c23)S1(=O)=O,5%,·,10,3.7*,0
N#Cc1nc(-c2ccccc2Cl)oc1N1CCOCC1,0%,·,0,2*,0
Cc1c(NC(=O)COC(=O)c2cc3c4ccccc4n(C)c3s2)c(=O)n(-c2ccccc2)n1C,11%,i,6,3.2*,2
Cn1c(/N=C/c2c[nH]c3ccccc23)nc2ccccc21,5%,i,0,1.1,14
COc1ccc(-n2c(N)c(C(=O)NCC3CCCO3)c3nc4ccccc4nc32)c(OC)c1 (stereo unspecified),8%,·,5,3.9*,11
COc1ccc(-c2nc(N3CCOCC3)nc3nn4c(C)c(CCC(=O)O)c(C)nc4c23)cc1,7%,·,14,5*,0
CCCOC(=O)Cc1n[nH]c(=O)[nH]c1=O,20%,+,10,0.55,5
CCc1nnc(NC(=O)CSc2nnc(Cc3ccccc3)n2Cc2ccccc2)s1,7%,i,20,1.1,2
COc1cc(NC(=O)c2cccs2)c(C(=O)OCC(=O)NCc2ccco2)cc1OC,17%,+,13,1.4,5
CCN(CC)C(=O)c1cc2c(=O)n3cccc(C)c3nc2n1C,10%,·,9,5*,11
N#CC1=C(N)N(c2ccccc2)C(c2ccco2)C1(C#N)C#N (stereo unspecified),4%,·,11,2.2*,12
Cc1cc(C)n2nc(NCc3cccc(Br)c3)nc2n1,10%,·,11,3.6*,8
COc1cc2nc(N3CCN(C(=O)C4CCCO4)CC3)nc(N)c2cc1OC (stereo unspecified),6%,·,9,3.9*,3
CCC(NC(=O)OC(C)(C)C)C(=O)Oc1ccc2c3c(c(=O)oc2c1)CCC3 (stereo unspecified),9%,·,9,3.6*,9
O=C(COC(=O)c1ccccc1NC(=O)c1ccco1)NCCC1=CCCCC1,12%,·,14,2*,9
COc1ccc(CNc2oc(-c3ccccc3)nc2C#N)cc1,1%,·,0,2,3
O=C1c2ccccc2N2C(=O)c3ccccc3C2N1Cc1ccco1 (stereo unspecified),3%,i,0,1.1,6
CN1CCCN(C(=O)Cc2c(Cl)cccc2Cl)c2nc3ccccc3nc21,5%,i,3,1.4,11
CC(C)N1CC=C2C(C#N)=C(N)C(C#N)(C#N)C(c3ccccc3)C2C1 (stereo unspecified),11%,i,0,2,6
O=c1c2ccccc2sn1-c1ccc(S(=O)(=O)N2CCCC2)cc1,72%,+,15,1.2,100*
Cc1ccc(-c2cc(C(=O)Nc3cc(C)on3)c3ccccc3n2)c(C)c1,1%,i,3,1.2,1
CN(C)c1ccc(C=NCCC2(O)CCOC(C)(C)C2)cc1 (stereo unspecified),4%,i,5,1,7
SMILES,NADH enzymes,DPM-DC inhibit,PMK inhibit,Autofluor 339,Spn MK inh
Cc1cc(C)c(S(=O)(=O)n2nc(C)c(Br)c2C)c(C)c1,3%,i,4,1.1,4
Nc1cccc(-c2nc3ccccc3[nH]2)c1,2%,·,0,2.2*,3
COC(=O)COc1ccc2c(=O)c(Oc3ccccc3)c(C)oc2c1,4%,i,0,1.1,11
CCSCc1nnc(SCC(=O)Nc2cccc(SC)c2)n1C,4%,i,10,1,9
CCc1ccccc1NC(=O)CSC1=C(C#N)C(c2ccc3c(c2)OCO3)C2=C(CCCC2=O)N1 (stereo unspecified),4%,i,4,1.2,8
CCOC(=O)c1c(C)n(C)c2ccc(O)c(CN3CCN(C)CC3)c12,4%,i,5,1.1,6
CC(=O)Nc1nonc1-c1nc2ccccc2n1CCC(C)C,5%,i,6,1.2,0
COc1ccc(C2=C(O)C(C)N(c3ccccc3)C2=N)cc1OC (stereo unspecified),5%,i,13,1.1,1
O=C(c1ccco1)N1CCN(C(=O)C2CCCc3c2[nH]c2ccc(Cl)cc32)CC1 (stereo unspecified),8%,i,14,1.1,8
c1coc(C2Nc3cccc4cccc(c34)N2)c1,12%,·,12,3.8*,12
CC(=O)N(CCc1ccccc1C)Cc1cc2cc3c(cc2[nH]c1=O)OCO3,4%,·,8,3*,6
CCCOc1ccc2oc(=O)c3c(c2c1)CCCN3C(=O)CN1CCN(C(=O)c2ccco2)CC1,7%,i,6,3*,7
COc1ccccc1CNC(=O)c1cnc2ccccn2c1=O,8%,i,1,1.7,7
CCOc1ccc(OCC)c(NC(=O)CN2CCN(C(=O)c3ccco3)CC2)c1,2%,i,0,1.1,20
Cc1c(-c2ccc(F)cc2)nc(N)c(C#N)c1-c1ccco1,5%,i,6,2.4*,10
COc1ccccc1-n1c(SCC(=O)Nc2cccc(C)c2)nc2c(c1=O)SCC2,2%,i,0,1,5
COc1ccc2nc(C)cc(C(=O)O)c2c1,4%,·,4,3.8*,3
Cc1cccc2cc(C#N)c(SCC(=O)N3CCC(C)CC3)nc12,8%,i,14,1.1,6
COC(=O)C(NC(C)=O)(Nc1ccccc1)C(=O)OC,4%,i,0,1,12
CCCn1nc(NC(=O)c2cccs2)c2cc3cc(OC)ccc3nc21,4%,·,16,2*,10
CCOC(=O)CCSc1nc(C)c2ccccc2n1,3%,i,9,1.2,0
O=C1Nc2ccccc2C12Nc1ccccc1-c1nc3ccccc3n12 (stereo unspecified),2%,i,5,1.3,2
CC(=O)Oc1ccc2oc(C)c(C(=O)N3CCOCC3)c2c1,0%,i,0,1.1,0
COc1cc2nc(C3CCC3)n(NC(=O)C3CCCC(OC)C3)c(=O)c2cc1OC (stereo unspecified),4%,i,+,1,9
CSc1ccccc1NC(=O)c1cc(CC(C)C)on1,6%,i,2,0.9,16
O=c1[nH]c(-c2ccc(Cl)cc2)nc2c1cnn2-c1ccccc1,7%,i,0,2.3*,7
Cc1cc(C)c(C#N)c(N2CCSCC2)n1,13%,i,11,2.7*,10
CCOC(=O)C1=C(C)N(C)C(C)=C(C(=O)OCC)C1c1ccncc1,3%,i,1,1.1,8
O=C(CSc1nnc(-c2ccccc2O)o1)Oc1ccc(OCc2ccccc2)cc1,2%,·,2,4*,2

# Screens from PubChem BioAssay.
